# PubChem BioAssay
# Inconclusive results are not listed. Calls of active or inactive are those of the source.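 Rule for the calls, unless noted: active = viability loss from added drug above about 55%, and viability with drug at most 40%, in both replicates (limit read from the data, passing the limit was not always enough); inconclusive = both conditions met in only one replicate; inactive = neither replicate meets both conditions.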
# What was measured:
# [1] = HUVEC growth inhibition – cell-based, human, primary screen (AID 575;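 active = viability at or below 30% in both replicate assays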;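 note: 100% = median of untreated cell wells with 0.1% DMSO on each plate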); conditions: HUVEC proliferation, CellTiter-Glo luminescence, 72 h; at 10 µM; stronger effect = lower value
# [2] = yeast transport mutant growth inhibition pilot in 384-well plates, post-Golgi transport modulator project (AID 636; in the data active = inhibition above about 31%); conditions: absorbance 615 nm, about 18 h, stronger effect = higher value
# [3] = growth suppression of yeast trafficking mutant, preliminary HTS, modulators of trafficking downstream of Golgi apparatus project, 1536-format plate, OD 615 nm (AID 637; in the data active = inhibition above about 30%); conditions: yeast transport mutant growth, absorbance 615 nm, 18 h; stronger effect = higher value
# [4] = MRP1 drug-resistance reversers in H69AR cells – cell-based, doxorubicin co-treatment, pilot screen (AID 601); conditions: CellTiter-Glo, 72 h, at 10 µM; for differential viability (reversal): stronger effect = higher value
# [5] = H69AR cell proliferation blockers – human, duplicate replicates, primary screen (AID 580;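 active = viability at or under a set limit in both replicates, limit being median viability minus 3 SD, cut at about 48% in these data, passing the limit was not always enough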;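 note: 100% = mean luminescence of untreated wells and 0% = no signal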); conditions: H69AR lung tumor cells viability, ATP luminescence, 72 h; at 10 µM; stronger effect = lower value
# [6] = S. cerevisiae growth inhibition in permissive medium (OD615), pilot counter-assay for S. cerevisiae lifespan shortening project, permissive growth control (AID 705;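 active = growth inhibition above 25% in both replicates, a cutoff set 3 SD above the mean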); conditions: OD615, 24 h, at 10 µM, stronger effect = higher value
# [7] = S. cerevisiae growth inhibition in restrictive medium, OD615, pilot screen, restrictive growth control, yeast lifespan reduction project (AID 706;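 active = growth inhibition above a set limit, 3 SD over mean compound inhibition, in both replicates, cut at about 43% in these data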;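 note: modified DeaD lifespan yeast strain shifted to restrictive glucose medium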); conditions: OD615, 48 h, at 10 µM, stronger effect = higher value
# [8] = doxorubicin toxicity protection in MRP-1 cells – H69AR cells, CellTiter-Glo, duplicate, MRP-1 activator project, pilot screen (AID 807;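 active = viability increase at or above a cutoff of the median across tested compounds plus 3 SD, cut at about 8.5% in these data, passing the limit was not always enough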;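 note: compound pretreatment 18-22 h then 72 h combined with doxorubicin; 0% = doxorubicin alone and 100% = vehicle without doxorubicin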); conditions: H69AR viability with doxorubicin, CellTiter-Glo luminescence; at 10 µM; stronger effect = higher value
# [9] = viability of HCT116 without oncogenic beta-catenin – human colon tumor cells, pilot screen (AID 823;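 active = cell viability at or below a set limit in both duplicate runs, the limit being the all-compound median minus 4 SD, cut at about 23% in these data, passing the limit was not always enough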;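 note: 0% = wells killed by 20 µM Hyamine and 100% = untreated DMSO cell wells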); conditions: HCT116 beta-catenin knockout viability, CellTiter-Glo, 60 h; at 10 µM; stronger effect = lower value
# [10] = viability of PTEN-null HCT116 cells – cell-based, HCT116 clonal line, CellTiter-Glo, pilot screen (AID 824;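 active = viability at or below 27.92% in each of two runs, the all-compound median minus 4 SD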;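 note: 0% = 20 µM Hyamine control and 100% = vehicle cell control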); conditions: HCT116 PTEN-deleted viability, 60 h, at 10 µM, stronger effect = lower value
# [11] = RAM pathway blockade in budding yeast – dse1pr::URA3 reporter, 5-FOA selection, pilot screen (AID 869;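 active = inhibition over a set limit, the all-compound mean plus 3 SD, in both replicate runs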;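 note: 0% = DMSO wells with no growth and 100% = 10 µM 1-NA-PP1 with full growth; RAM network block rescues cells from 5-FOA so hits raise OD615 growth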); conditions: S. cerevisiae dse1pr::URA3 5-FOA growth, OD615, 2 d; at 10 µM; stronger effect = higher value; strain carries analog-sensitive mutant Cbk1 kinase
# [12] = H69AR cells + 2 uM doxorubicin, measured here: viability with 2 uM doxorubicin, stronger effect = lower value
# [13] = H69AR cells, compound alone cytotoxicity
compound,measurement,setting,value
Cc1ccc(C2C3CN(C(C)C)CC=C3C(C#N)=C(N)C2(C#N)C#N)cc1 (stereo unspecified),viability,[1],62.9% (inactive)
same,inhibition,[2],-6.27% (inactive)
same,inhibition,[3],1.43% (inactive)
CSc1ccc2c(c1)N(CCC1CCCCN1C)c1ccccc1S2 (stereo unspecified),viability,[1],2.44% (active)
same,differential viability (reversal),[4]; H69AR cells + 2 uM doxorubicin,0.67% (inactive)
same,viability,[4]; [12],1.26%
same,viability,[4]; [13],1.93%
Cc1cc(C)c(C(=O)CSc2nnc(-c3ccccc3Br)o2)cc1C,viability,[5],73.1% (inactive)
same,differential viability (reversal),[4]; H69AR cells + 2 uM doxorubicin,-2.75% (inactive)
same,viability,[4]; [12],75.8%
same,viability,[4]; [13],73.1%
same,inhibition,[2],-3.87% (inactive)
same,inhibition,[3],3.49% (inactive)
O=c1c2ccccc2nc(-c2cccc(Cl)c2)n1O,viability,[1],84.6% (inactive)
same,differential viability (reversal),[4]; H69AR cells + 2 uM doxorubicin,-14.1% (inactive)
same,viability,[4]; [12],60.1%
same,viability,[4]; [13],45.9%
same,inhibition,[2],-3.68% (inactive)
same,inhibition,[3],0.32% (inactive)
Oc1ccc(Nc2nc(-c3ccc(O)cc3)cs2)cc1,viability,[5],58.4% (inactive)
same,differential viability (reversal),[4]; H69AR cells + 2 uM doxorubicin,-29.7% (inactive)
same,viability,[4]; [12],88.1%
same,viability,[4]; [13],58.4%
same,inhibition,[2],-8.13% (inactive)
same,inhibition,[3],-4.13% (inactive)
CCCCCCCCNC(C)C(O)c1ccc(SC(C)C)cc1 (stereo unspecified),viability,[1],2.21% (active)
same,differential viability (reversal),[4]; H69AR cells + 2 uM doxorubicin,-0.28% (inactive)
same,viability,[4]; [12],1.44%
same,viability,[4]; [13],1.16%
CC(=O)Oc1cccc(/C=c2\sc3nc(-c4ccco4)nn3c2=O)c1,viability,[1],56.6% (inactive)
same,differential viability (reversal),[4]; H69AR cells + 2 uM doxorubicin,-3.61% (inactive)
same,viability,[4]; [12],55.8%
same,viability,[4]; [13],52.2%
same,inhibition,[2],-0.91% (inactive)
same,inhibition,[3],1.27% (inactive)
COCCCNC(=O)c1c(N)n(-c2cccc(S(N)(=O)=O)c2)c2nc3ccccc3nc12,viability,[5],67.2% (inactive)
same,differential viability (reversal),[4]; H69AR cells + 2 uM doxorubicin,-8.22% (inactive)
same,viability,[4]; [12],75.4%
same,viability,[4]; [13],67.2%
same,inhibition,[2],-4.13% (inactive)
same,inhibition,[3],-0.79% (inactive)
O=c1c2cn[nH]c2nc(SCc2ccc3c(c2)OCCO3)n1-c1ccccc1,viability,[1],74.4% (inactive)
same,differential viability (reversal),[4]; H69AR cells + 2 uM doxorubicin,-22.2% (inactive)
same,viability,[4]; [12],83.9%
same,viability,[4]; [13],61.7%
same,inhibition,[2],1.45% (inactive)
same,inhibition,[3],-4.44% (inactive)
CCn1c(=N)n(CC(O)COc2cccc(C)c2)c2ccccc21 (stereo unspecified),viability,[5],69.9% (inactive)
same,differential viability (reversal),[4]; H69AR cells + 2 uM doxorubicin,-2.36% (inactive)
same,viability,[4]; [12],72.3%
same,viability,[4]; [13],69.9%
same,inhibition,[2],3.55% (inactive)
same,inhibition,[3],-5.08% (inactive)
Cc1cc2oc(=O)cc(CN3CCCCC3)c2cc1C(C)C,viability,[1],52.5% (inactive)
same,differential viability (reversal),[4]; H69AR cells + 2 uM doxorubicin,0.87% (inactive)
same,viability,[4]; [12],51.2%
same,viability,[4]; [13],52.1%
same,inhibition,[2],-1.82% (inactive)
same,inhibition,[3],-2.06% (inactive)
CN1CCCN(C(c2ccccc2)c2ccc(Cl)cc2)CC1 (stereo unspecified),viability,[1],54.3% (inactive)
same,differential viability (reversal),[4]; H69AR cells + 2 uM doxorubicin,-24.5% (inactive)
same,viability,[4]; [12],69.4%
same,viability,[4]; [13],44.8%
COc1cc(-n2nc(C)c3c2OC(N)=C(C#N)C3c2ccccc2)c(Cl)c(Br)c1O (stereo unspecified),viability,[1],50% (inactive)
same,differential viability (reversal),[4]; H69AR cells + 2 uM doxorubicin,1.54% (inactive)
same,viability,[4]; [12],68%
same,viability,[4]; [13],69.5%
same,inhibition,[2],-6.4% (inactive)
same,inhibition,[3],-4.6% (inactive)
Nc1nc(Cl)nc2c1ncn2[C@@H]1O[C@H](CO)[C@@H](O)[C@H]1O,viability,[1],3.95% (active)
same,differential viability (reversal),[4]; H69AR cells + 2 uM doxorubicin,-24.3% (inactive)
same,viability,[4]; [12],74.6%
same,viability,[4]; [13],50.3%
same,inhibition,[2],-1.43% (inactive)
same,inhibition,[3],1% (inactive)
OCCNc1ncnc2c1c(-c1ccccc1)c(-c1ccccc1)n2Cc1ccco1,viability,[5],72.4% (inactive)
CC(C)(C)C1CCc2onc(C(=O)Nc3cnn(Cc4ccc(F)cc4)c3)c2C1 (stereo unspecified),viability,[5],32.9% (active)
CCOC(=O)CSc1nc2c(c(=O)n(C)c(=O)n2C)n1Cc1ccccc1F,growth inhibition,[6],-8.61% (inactive)
same,growth inhibition,[7],2.55% (inactive)
same,viability increase,[8],0.38% (inactive)
same,viability,[9],95.9% (inactive)
same,viability,[10],93.6% (inactive)
same,inhibition,[11],2% (inactive)
COc1cc(Cl)c(S(=O)(=O)N2CCN(Cc3ccc4c(c3)OCO4)CC2)cc1Cl,growth inhibition,[6],-9.75% (inactive)
same,growth inhibition,[7],-4.02% (inactive)
same,viability increase,[8],-2.17% (inactive)
same,viability,[9],84.2% (inactive)
same,viability,[10],82.2% (inactive)
same,inhibition,[11],1.04% (inactive)
O=C(Cn1cc2c(n1)CCCCC2)NCCCN1CCOCC1,growth inhibition,[6],-9.29% (inactive)
same,growth inhibition,[7],-6.7% (inactive)
same,viability increase,[8],0.92% (inactive)
same,viability,[9],112% (inactive)
same,viability,[10],99.8% (inactive)
same,inhibition,[11],2.08% (inactive)
Cc1ccccc1S(=O)(=O)Cc1ccc(C(=O)N2CC(C)CC(C)C2)o1 (stereo unspecified),growth inhibition,[6],-18.1% (inactive)
same,growth inhibition,[7],-32% (inactive)
same,viability increase,[8],-0.61% (inactive)
same,viability,[9],103% (inactive)
same,viability,[10],90.2% (inactive)
same,inhibition,[11],-0.465% (inactive)
